Out of some 10,000 compounds screened, about 320 (3.2%) were called active. The full list was thinned out, with actives kept by preference. Values without a mark were called inactive. Cut-off read from the data, not from the text of the source: active = CPE inhibition mostly above about 9.1% (no sharp cut-off); inactive = mostly below about 7.2%.

The experiment can be described thus: antivirals protecting cells from dengue CPE – CPE readout, HTS (AID 540333). The settings on record: Dengue virus CPE inhibition in host cells, at 20 µM; stronger effect = higher value.
As to `Cc1cccc(C)c1NC1=C(Cl)C(=O)OC1OC(C)C` (stereo unspecified), the CPE inhibition entry was “inactive”.

Regarding `N#Cc1c(-c2ccc(Cl)cc2)c(C#N)c(=O)n(N)c1N`, the CPE inhibition was 0.43%. With `O=S(=O)(c1ccccc1)N1CCN(C(=S)Nc2ccc(F)cc2)CC1` the figure was 1.81%; with `CC(C)(C)c1ccc(S(=O)(=O)N2CCCCC2)cc1`, 9.75% (active); with `CC(=O)c1ccc(NC(=O)c2cc(Cl)sc2Cl)cc1`, 0.185%. With `Cc1cccc(CC(=O)N2CCN=C2SCc2ccc([N+](=O)[O-])cc2)c1` the entry was “inactive”. In the case of `COc1cccc(/C=C(/C#N)c2ccc(F)cc2)c1OCc1cccc(C(=O)O)c1`, the CPE inhibition result was “inactive”.

Take `Cc1ccc(SCC(=O)NCc2ccncc2)cc1`: the CPE inhibition result was “inactive”. As for `COC(=O)Cc1ccc2sc(-c3ccccc3)nc2c1`, the CPE inhibition entry is “inactive”. The same measure for `Cc1ccc(NC(=S)c2ccccc2)cc1`: “inactive”; for `O=C(N=Nc1c(O)n(Cc2ccccc2)c2ccccc12)c1ccc(O)cc1`: 16.3% (active). The same measure for `CC1CCCC(NC(=O)COC(=O)c2cccc(NS(=O)(=O)/C=C/c3ccccc3)c2)C1C` (stereo unspecified): “inactive”; for `Cc1ccc(SCCNC(=O)/C=C/c2cccc([N+](=O)[O-])c2)cc1`: 6.54%; for `Cc1ccc(-c2[nH]nc3c2C(C)C(C#N)=C(N)O3)cc1` (stereo unspecified): “inactive”. The same measure for `COc1ccc(NC(=S)Nc2ccc(OCc3ccccc3)cc2)c(OC)c1`: 5.78%. Turning to `O=[N+]([O-])c1cc2oc3c(c2c(C=NCc2ccncc2)c1O)CCCC3`, the CPE inhibition is 1.15%. The same measure for `CCOc1ccccc1N(CC(=O)Nc1ccc(S(=O)(=O)N2CCOCC2)cc1)S(=O)(=O)c1ccc(Cl)cc1`: 0.98%. With `COc1cccc(-c2ncc3ccccc3c2COC(=O)c2ccc(C(C)(C)C)cc2)c1` the figure was 15.2% (active). The same measure for `Cc1nn(-c2ccccc2)c(N)c1C(O)(C(F)(F)F)C(F)(F)F`: 0.32%; for `COC(=O)Cn1c(C(=O)N2CCCC2)cc2c1C[C@H]1CN(C(=O)c3ccccc3)[C@@](Cc3ccc(F)cc3)(C(=O)OC)[C@@H]21`: 0.235%.

As for `O=C(/C(=C\c1ccccc1)c1nc2ccccc2[nH]1)c1ccc(Cl)cc1`, the CPE inhibition entry is “inactive”. The same measure for `Cc1cccc(-n2c(C)cc(/C=C3\C(=N)N4N=C(CC(C)C)SC4=NC3=O)c2C)c1`: 0.575%; for `c1cnc2cc(-c3ccsc3)ncc2c1`: 0.12%. The same measure for `CCCCCCCNC(=O)C1(CC2CC(c3ccc(Cl)cc3)=NO2)CCN(C(=O)C2(C)CC2)CC1` (stereo unspecified): 1.24%; for `Cc1cc(C)nc(N/N=C/C2=C(N3CCOCC3)C(=C\c3ccc(Cl)cc3)/CC2)n1`: 15.6% (active); for `CC(=O)Nc1cccc(Oc2ncnc3scc(-c4ccc(C(C)C)cc4)c23)c1`: 15% (active). The same measure for `O=C(C[n+]1cccc(CNC(=O)c2ccc(OC(F)F)cc2)c1)Nc1cccc(C(F)(F)F)c1`: 0.165%; for `O=S1(=O)CCC(NC(=S)N2CCCCC2)C1` (stereo unspecified): “inactive”; for `Cc1ccccc1N1CCN(C(=S)c2ccc([N+](=O)[O-])cc2)CC1`: “inactive”.

Turning to `CCC(C)Sc1nnc(CNC(=O)C23CC4CC(CC(C4)C2)C3)n1C1CCCCC1` (stereo unspecified), the CPE inhibition is 12.2% (active). With `Cc1ccc(-c2nc3ccccc3c(=O)n2NC(=O)COc2ccccc2)cc1` the figure was 0.37%; with `COc1cc(C(=O)Nc2nc(-c3ccc(Cl)cc3)c(C)s2)ccc1OCC(=O)Nc1ccc(F)cc1`, 6.33%. The same measure for `COc1ccccc1OCCOCCOc1ccccc1Cl`: “inactive”; for `O=C(Oc1ccccc1N1C(=O)C2CC=CCC2C1=O)c1ccc(Br)cc1` (stereo unspecified): 0.075%; for `Cc1cccc(C(O)(C(=O)NNc2ccc3ccccc3n2)c2cccc(C)c2)c1`: “inactive”. The same measure for `Cn1cc(C(=O)N2CCc3ccccc32)cn1`: “inactive”.

As to `CCSc1nnc(CNC(=O)C23CC4CC(CC(C4)C2)C3)n1Cc1ccccc1`, the CPE inhibition was 0.79%.

With `CC(C)(C)NC(=O)C(c1cccs1)N(CC1CCCO1)C(=O)c1ccc(-c2ccccc2)[nH]1` (stereo unspecified), the CPE inhibition is 28.6% (active).

`CC(C)CC1Nc2ncnc(N3CCN(c4ccccn4)CC3)c2N(Cc2ccccc2)C1=O` (stereo unspecified): the CPE inhibition is 1.43%. `CCS(=O)(=O)c1nc(S(=O)(=O)c2ccc(Cl)cc2)c(N2CCc3ccccc3C2)s1`: the CPE inhibition was 0.63%.

On to `CCNC(=S)Nc1cc(Cl)ccc1Oc1ccccc1`, for which the CPE inhibition is 1.55%. The same measure for `Cc1ccc(NC(=O)C(OC(=O)c2ccc(F)cc2)c2ccccc2)cc1Cl` (stereo unspecified): 1.61%. For `Oc1cccc(/C=N/Nc2ncnc3c2ncn3Cc2ccccc2)c1`, the CPE inhibition entry is “inactive”. The same measure for `O=C(N/N=C/c1ccc(Sc2nc3ccccc3[nH]2)o1)c1ccncc1`: 1.17%; for `Cc1cccc(CN2CCc3c(OCC(=O)NCc4ccco4)cccc3C2=O)c1`: “inactive”; for `COc1ccc(C)cc1NC(=O)c1cc2c(s1)CCC2`: “inactive”.

Regarding `Cc1ccc(NC(=O)c2cc3c(s2)CCCC3)cc1S(=O)(=O)Nc1ccccc1Cl`, the CPE inhibition was 1.93%. The same measure for `O=C(c1cccs1)N1N=C(c2ccccc2)CC1c1ccc(O)cc1` (stereo unspecified): 30.5% (active); for `C#Cc1ccc([C@@H]2C=C(C(=O)O)O[C@H](OCC)[C@H]2CCCO)cc1`: 1.06%; for `Cc1cc(C(=O)N/N=C/c2cc(Cl)cc([N+](=O)[O-])c2O)c2ccccc2n1`: 0.08%. The same measure for `NS(=O)(=O)c1ccc(CCNC(=O)c2cc(-c3ccccc3)nc3ccccc23)cc1`: “inactive”; for `O=C(COC(=O)Cc1c[nH]c2ccccc12)Nc1cccc2ccccc12`: 0.635%; for `COc1ccc(NC(=O)CCCC2CCCCC2)cc1S(=O)(=O)N1CCCCC1`: 0.425%. The same measure for `COC(=O)c1ccccc1NC(=S)N(Cc1ccc2c(c1)OCO2)Cc1cc2cc(OC)ccc2[nH]c1=O`: 3.25%; for `CC(=O)c1c(C)[nH]c(C(=O)Nc2nc(-c3ccc(Cl)cc3)cs2)c1C`: 26.9% (active); for `COc1ccc(C)cc1NC(=O)C(OC(=O)c1cc(C)oc1C)c1ccccc1` (stereo unspecified): 1.23%. On to `COc1ccccc1CNC(=O)C(NS(=O)(=O)c1ccc2c(c1)OCCO2)C(C)C` (stereo unspecified), for which the CPE inhibition result is “inactive”. The same measure for `Cc1ccccc1OCC(=O)N/N=C1\SCC(=O)N1Cc1ccccc1`: “inactive”; for `COC(=O)c1sc2nc(C)cc(-c3ccccc3)c2c1N`: “inactive”. Take `O=C1C(Cc2cccc([N+](=O)[O-])c2)SC(=Nc2ccccc2)N1c1ccccc1` (stereo unspecified): the CPE inhibition is 2.22%. The same measure for `CC(C)(C)NC(=O)c1ccc2c(c1)C1C3CCC(C3)C1C(c1ccccc1)N2` (stereo unspecified): 15.9% (active); for `CCN1C(=O)[C@H]2[C@@H](c3ccc(-c4ccc(Cl)c(Cl)c4)cc3)N3CCCC[C@@]3(C(=O)OC)[C@H]2C1=O`: 15.9% (active). On to `COCc1nnc(NC(=O)c2cc(OC)c(OC)cc2[N+](=O)[O-])s1`, for which the CPE inhibition was 0.875%. With `O=C(Nc1nc(-c2ccc(Oc3ccccc3)cc2)cs1)C1=COCCO1` the figure was 10.7% (active); with `COc1ccc(NCc2ccccc2[N+](=O)[O-])cc1OC`, 1.54%; with `CC(C)(C)OC(=O)CNC(=O)c1[nH]cnc1C(=O)NC1CCN(C(=O)OC(C)(C)C)CC1`, “inactive”. With `CCc1nnc(N/N=C/c2cccs2)n1N` the figure was 2.18%. With `Cc1ccccc1C(=O)Nc1c2c(nc3ccccc13)CCCC2` the entry was “inactive”. Take `COc1cccc(-c2c(-c3cc(OC)cc(OC)c3)n(C)c3ccc(-c4ccc5[nH]ccc5c4)cc23)c1`: the CPE inhibition is 2.75%. With `Cc1ccc(NP(=O)(c2ccc(N(C)C)cc2NC(=O)c2cccs2)N2CCOCC2)cc1Cl` (stereo unspecified) the figure was 28.7% (active); with `CC(C)NC(=O)/C(C#N)=C/c1cccc(NC(=O)c2ccccc2Cl)c1`, 3.16%. The same measure for `Cc1nn(-c2ccccc2)c(C)c1/C=N/NC(=O)CSc1nnc(SCc2cccc3ccccc23)s1`: 4.67%; for `CC(C)(C)[C@@H]1CCC(=O)N(CC[C@H](Sc2ccccc2)c2ccccc2)CC1`: 1.54%; for `CN(C)S(=O)(=O)c1ccc(NCC2COc3ccccc3O2)c([N+](=O)[O-])c1` (stereo unspecified): 0.57%. Turning to `O=C1N(c2ccccc2)C(c2ccc(Cl)cc2)N2CCCN12` (stereo unspecified), the CPE inhibition is 0.355%.

With `COc1cccc(NC(=O)CN2C(=O)C(c3ccc(C)cc3)=NC23CCCCCC3)c1`, the CPE inhibition is 3.59%. The same measure for `O=C(COc1ccc2c(-c3ccccc3)cc(=O)oc2c1)NCc1cccs1`: 0.675%; for `Cc1ccc(C)c2[nH]c(=O)c(C(c3nnnn3C(C)(C)C)N3CC=C(c4ccc(F)cc4)CC3)cc12` (stereo unspecified): 26.9% (active). With `Cc1ccc(C)c(OCC(=O)Nc2ccc(S(=O)(=O)Nc3ccccn3)cc2)c1` the figure was 0.235%; with `O=S(=O)(Nc1cccc2c1CCCC2)c1ccc(Cl)cc1`, 21.1% (active). The same measure for `CCOc1ccc(/C=C/C(=O)Nc2ccccc2C(F)(F)F)cc1`: “inactive”; for `NS(=O)(=O)c1ccc(NC(=S)N2CCN(c3ccccc3)CC2)cc1`: 0.43%; for `COc1cc2cc(CN(Cc3cccs3)C(=S)Nc3ccccc3)c(=O)[nH]c2cc1OC`: 6.21%.

In the case of `CCCCc1nn2c(N)c(/C=C3\C=Nc4ccccc43)c(=O)nc2s1`, the CPE inhibition result is “inactive”. The same measure for `CC(C)[C@H](NS(=O)(=O)c1ccccc1)C(=O)OCC(=O)Nc1ccccc1Sc1ccccc1`: 24.5% (active); for `COC(=O)c1c(NC(=O)CN2CCC3(O)CCCCC3C2c2ccccc2OC)sc(C)c1C` (stereo unspecified): 2.39%; for `COc1ccc(N=C2SC(CC(=O)Nc3ccccc3OC)C(=O)N2Cc2ccco2)cc1` (stereo unspecified): 1.94%. The same measure for `CCOC(=O)/C=C(/C)N1N=C(c2ccc(OC)cc2)CC1c1cccc([N+](=O)[O-])c1` (stereo unspecified): 0.895%.

On to `Cc1ccc(C)c(NC(=S)N(C)CCc2ccccn2)c1`, for which the CPE inhibition result was “inactive”. With `CC(=O)CC[C@@H](C)O[C@@H]1OC(C)[C@H](O)CC1O` (stereo partly specified) the figure was 0.175%. With `O=C(Cc1c[nH]c2ccccc12)NNC(=O)c1ccccc1` the figure was 0.335%.

(Values after PubChem BioAssay AID540333 (Southern Research Specialized Biocontainment Screening …, 2011).)
